Experimental data taken from PubChem BioAssay AID504521 (NMMLSC, 2011).
Some of the results follow. Activity calls are given as the source filed them.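 How the source made its calls: active means compounds whose bead fluorescence drops by more than 37 kMESF across the dose range, marking them as dye quenchers; inactive means the rest.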

Assay: aptamer fluorescence quenchers, flow cytometry – biochemical, cherry pick 1, bead-based flow cytometry, artefact control for GRK2 RNA aptamer inhibitor project, dose response (AID 504521)
Details: Fluorescent RNA aptamer beads, quenching, hits give high values

Fluorescence change (kMESF span), inactive:
CCN1/C(=C\c2ccc3ccccc3[n+]2CC)Sc2cc(C)ccc21 8.1 kMESF
C=C(C)C(=O)Nc1cccc(C2=NOC3(C2)C[C@H](C(N)=O)N(C(=O)C(c2ccccc2)c2ccccc2)C3)c1 (stereo not given in full) -3.5 kMESF
COc1ccc(N2CCN(C(CNS(=O)(=O)c3ccc(C)cc3)c3ccccc3)CC2)cc1 (stereo not given) 7.4 kMESF
CCN1/C(=C/c2ccc3ccc(C)cc3[n+]2CC)Sc2ccccc21 -1.6 kMESF
O=C(CCS(=O)(=O)c1ccc(Br)cc1)NCCc1ccc(Cl)cc1 10.9 kMESF
